According to the supplement of paper PMC10849652:
About 8,800 targets were measured; listed, in parts, are those with a hit and a random draw of the rest. About 0.5% of all pairs of compound and target were hits. A number with no mark means an inactive call.

Key:
Test in all cases: log2 fold change, soluble protein after heating vs DMSO (PISA); higher = thermal stabilisation; K562 lysate, 10 uM; active = over 0.2 and 3.5 SD of the protein, either way, in both replicates (recomputed)
alvocidib = compound: CN1CC[C@H](c2c(O)cc(O)c3c(=O)cc(-c4ccccc4Cl)oc23)[C@H](O)C1 [alvocidib]
Outline: (§1)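 Following dounce homogenisation of K562 pellets in PBS pH 7.4 with 1 mM MgCl2, crude extract at 1 mg/mL protein was incubated for 30 min with 10 μM compound. Aliquots were then heated for 3 min over 48°C-58°C and pooled, NP-40 was added to 0.5% at 4°C, and soluble protein was recovered as the supernatant at 21,000xg for 90 min. Channel-sum-equalised TMTpro 16plex LC-MS/MS quantified this protein. Each value, from duplicates, is a log-two fold change in thermal stability relative to solvent controls.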

Tubastatin A = compound: CN1CCc2c(c3ccccc3n2Cc2ccc(C(=O)NO)cc2)C1 [Tubastatin A]
Outline: as §1

[1] = compound: CNC(=O)C1=CC=CC=C1NC2=NC(=NC=C2Cl)NC3=C(C=C(C=C3)N4CCOCC4)OC
Outline: as §1

defactinib = compound: CNC(=O)c1ccc(Nc2ncc(C(F)(F)F)c(NCc3nccnc3N(C)S(C)(=O)=O)n2)cc1 [defactinib]
Outline: as §1

[2] = compound: CNc1nc(-c2ccc3c(N)n[nH]c3c2)cc(N2C[C@@H](C(=O)NC3CCCCC3)CC[C@H]2C)n1
Outline: as §1

encorafenib = compound: COC(=O)N[C@@H](C)CNc1nccc(-c2cn(C(C)C)nc2-c2cc(Cl)cc(NS(C)(=O)=O)c2F)n1 [encorafenib]
Outline: as §1

[3] = compound: COC(=O)[C@H](CCSC)NC(=O)C1=C(C=C(C=C1)NC[C@H](CS)N)C2=CC=CC=C2
Outline: as §1

[4] = compound: COc1cc2nc(-c3cc(F)ccc3O)nc(N[C@@H]3CNC[C@H]3C(C)(C)O)c2cc1OC
Outline: as §1

lapatinib = compound: CS(=O)(=O)CCNCc1ccc(-c2ccc3ncnc(Nc4ccc(OCc5cccc(F)c5)c(Cl)c4)c3c2)o1 [lapatinib]
Outline: as §1

pictilisib = compound: CS(=O)(=O)N1CCN(Cc2cc3nc(-c4cccc5[nH]ncc45)nc(N4CCOCC4)c3s2)CC1 [pictilisib]
Outline: as §1

[5] = compound: C[C@H](C1=CC=C(C=C1)C(=O)NC2=C3C=CNC3=NC=C2)N
Outline: as §1

duvelisib = compound: C[C@H](Nc1ncnc2nc[nH]c12)c1cc2cccc(Cl)c2c(=O)n1-c1ccccc1 [duvelisib]
Outline: as §1

gandotinib = compound: Cc1cc(Nc2cc(CN3CCOCC3)c3nc(C)c(Cc4ccc(Cl)cc4F)n3n2)n[nH]1 [gandotinib]
Outline: as §1

tozasertib = compound: Cc1cc(Nc2cc(N3CCN(C)CC3)nc(Sc3ccc(NC(=O)C4CC4)cc3)n2)n[nH]1 [tozasertib]
Outline: as §1

doramapimod = compound: Cc1ccc(-n2nc(C(C)(C)C)cc2NC(=O)Nc2ccc(OCCN3CCOCC3)c3ccccc23)cc1 [doramapimod]
Outline: as §1

bafetinib = compound: Cc1ccc(NC(=O)c2ccc(CN3CC[C@H](N(C)C)C3)c(C(F)(F)F)c2)cc1Nc1nccc(-c2cncnc2)n1 [bafetinib]
Outline: as §1

[6] = compound: Cc1cccc(CC(=O)N2CCc3c2ccc(-c2cn(C)c4ncnc(N)c24)c3F)n1
Outline: as §1

alisertib = compound: COc1cc(Nc2ncc3c(n2)-c2ccc(Cl)cc2C(c2c(F)cccc2OC)=NC3)ccc1C(=O)O [alisertib]
Outline: as §1

gefitinib = compound: COc1cc2ncnc(Nc3ccc(F)c(Cl)c3)c2cc1OCCCN1CCOCC1 [gefitinib]
Outline: as §1

crizotinib = compound: C[C@@H](Oc1cc(-c2cnn(C3CCNCC3)c2)cnc1N)c1c(Cl)ccc(F)c1Cl [crizotinib]
Outline: as §1

Chain of UniProt O95396 (O95396 whole entry, looked up): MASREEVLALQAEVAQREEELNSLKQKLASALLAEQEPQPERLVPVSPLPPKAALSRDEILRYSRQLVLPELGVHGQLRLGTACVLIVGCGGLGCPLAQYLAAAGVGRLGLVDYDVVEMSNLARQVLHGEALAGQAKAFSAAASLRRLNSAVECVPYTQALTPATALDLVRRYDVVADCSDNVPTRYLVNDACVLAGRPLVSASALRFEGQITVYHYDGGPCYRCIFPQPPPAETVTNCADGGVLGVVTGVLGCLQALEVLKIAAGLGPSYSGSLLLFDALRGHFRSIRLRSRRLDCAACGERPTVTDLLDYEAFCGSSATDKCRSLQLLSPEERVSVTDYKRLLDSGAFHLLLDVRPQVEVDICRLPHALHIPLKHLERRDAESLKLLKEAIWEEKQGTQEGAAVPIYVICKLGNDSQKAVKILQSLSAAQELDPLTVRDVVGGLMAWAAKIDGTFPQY
Chain of UniProt P49916 (P49916 whole entry, looked up): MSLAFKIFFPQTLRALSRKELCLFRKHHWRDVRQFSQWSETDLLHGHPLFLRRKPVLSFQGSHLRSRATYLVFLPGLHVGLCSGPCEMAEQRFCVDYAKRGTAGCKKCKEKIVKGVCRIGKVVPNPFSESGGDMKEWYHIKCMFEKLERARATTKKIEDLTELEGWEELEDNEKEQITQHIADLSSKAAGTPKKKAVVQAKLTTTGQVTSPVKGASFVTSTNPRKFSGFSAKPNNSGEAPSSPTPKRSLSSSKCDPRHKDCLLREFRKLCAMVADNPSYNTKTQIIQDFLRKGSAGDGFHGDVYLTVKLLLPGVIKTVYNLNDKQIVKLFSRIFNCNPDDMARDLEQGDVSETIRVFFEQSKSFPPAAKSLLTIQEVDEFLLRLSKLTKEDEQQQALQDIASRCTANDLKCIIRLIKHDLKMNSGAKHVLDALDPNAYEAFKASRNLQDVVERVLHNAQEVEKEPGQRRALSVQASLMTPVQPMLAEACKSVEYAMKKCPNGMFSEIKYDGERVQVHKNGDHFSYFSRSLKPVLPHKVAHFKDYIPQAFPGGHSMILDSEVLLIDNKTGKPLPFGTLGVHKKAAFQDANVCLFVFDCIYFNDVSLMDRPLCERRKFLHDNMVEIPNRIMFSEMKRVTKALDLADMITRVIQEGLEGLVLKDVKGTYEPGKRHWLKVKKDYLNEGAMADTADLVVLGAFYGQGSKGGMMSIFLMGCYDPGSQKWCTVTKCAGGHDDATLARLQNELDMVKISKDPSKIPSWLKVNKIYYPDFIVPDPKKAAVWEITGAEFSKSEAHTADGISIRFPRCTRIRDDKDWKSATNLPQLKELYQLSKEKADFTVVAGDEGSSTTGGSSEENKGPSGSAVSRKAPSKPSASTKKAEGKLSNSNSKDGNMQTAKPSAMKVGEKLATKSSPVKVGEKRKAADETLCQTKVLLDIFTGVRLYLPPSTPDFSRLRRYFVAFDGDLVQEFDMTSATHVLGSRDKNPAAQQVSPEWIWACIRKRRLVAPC
Chain of UniProt Q14703 (Q14703 whole entry, looked up): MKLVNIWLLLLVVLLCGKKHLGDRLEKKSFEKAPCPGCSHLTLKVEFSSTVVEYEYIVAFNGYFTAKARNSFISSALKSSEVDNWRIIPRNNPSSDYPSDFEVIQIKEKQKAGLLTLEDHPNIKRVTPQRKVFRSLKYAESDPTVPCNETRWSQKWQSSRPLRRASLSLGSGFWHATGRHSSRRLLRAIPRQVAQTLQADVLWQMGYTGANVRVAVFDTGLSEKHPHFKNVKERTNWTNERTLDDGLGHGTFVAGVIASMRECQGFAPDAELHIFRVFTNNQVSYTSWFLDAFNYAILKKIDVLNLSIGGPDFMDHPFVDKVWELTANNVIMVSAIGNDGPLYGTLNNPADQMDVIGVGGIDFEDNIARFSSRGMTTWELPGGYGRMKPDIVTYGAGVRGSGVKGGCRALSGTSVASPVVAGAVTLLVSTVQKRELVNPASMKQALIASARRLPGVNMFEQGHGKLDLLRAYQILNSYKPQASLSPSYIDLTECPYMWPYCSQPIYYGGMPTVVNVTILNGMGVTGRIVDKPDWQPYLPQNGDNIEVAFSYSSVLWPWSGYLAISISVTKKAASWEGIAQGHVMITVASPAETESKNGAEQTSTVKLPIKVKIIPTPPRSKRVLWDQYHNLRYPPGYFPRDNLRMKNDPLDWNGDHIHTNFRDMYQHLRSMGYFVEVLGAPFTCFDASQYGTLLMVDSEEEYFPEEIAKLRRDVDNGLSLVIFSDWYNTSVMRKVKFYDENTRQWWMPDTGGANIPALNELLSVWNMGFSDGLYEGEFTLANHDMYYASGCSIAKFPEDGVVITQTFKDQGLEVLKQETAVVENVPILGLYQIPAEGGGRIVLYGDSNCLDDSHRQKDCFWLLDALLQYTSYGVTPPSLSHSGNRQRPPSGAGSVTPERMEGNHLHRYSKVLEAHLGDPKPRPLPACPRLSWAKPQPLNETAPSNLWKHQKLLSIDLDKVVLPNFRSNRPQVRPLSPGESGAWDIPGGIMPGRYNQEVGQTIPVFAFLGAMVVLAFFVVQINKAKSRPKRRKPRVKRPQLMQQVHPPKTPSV
Chain of UniProt Q6P0Q8 (Q6P0Q8 whole entry, looked up): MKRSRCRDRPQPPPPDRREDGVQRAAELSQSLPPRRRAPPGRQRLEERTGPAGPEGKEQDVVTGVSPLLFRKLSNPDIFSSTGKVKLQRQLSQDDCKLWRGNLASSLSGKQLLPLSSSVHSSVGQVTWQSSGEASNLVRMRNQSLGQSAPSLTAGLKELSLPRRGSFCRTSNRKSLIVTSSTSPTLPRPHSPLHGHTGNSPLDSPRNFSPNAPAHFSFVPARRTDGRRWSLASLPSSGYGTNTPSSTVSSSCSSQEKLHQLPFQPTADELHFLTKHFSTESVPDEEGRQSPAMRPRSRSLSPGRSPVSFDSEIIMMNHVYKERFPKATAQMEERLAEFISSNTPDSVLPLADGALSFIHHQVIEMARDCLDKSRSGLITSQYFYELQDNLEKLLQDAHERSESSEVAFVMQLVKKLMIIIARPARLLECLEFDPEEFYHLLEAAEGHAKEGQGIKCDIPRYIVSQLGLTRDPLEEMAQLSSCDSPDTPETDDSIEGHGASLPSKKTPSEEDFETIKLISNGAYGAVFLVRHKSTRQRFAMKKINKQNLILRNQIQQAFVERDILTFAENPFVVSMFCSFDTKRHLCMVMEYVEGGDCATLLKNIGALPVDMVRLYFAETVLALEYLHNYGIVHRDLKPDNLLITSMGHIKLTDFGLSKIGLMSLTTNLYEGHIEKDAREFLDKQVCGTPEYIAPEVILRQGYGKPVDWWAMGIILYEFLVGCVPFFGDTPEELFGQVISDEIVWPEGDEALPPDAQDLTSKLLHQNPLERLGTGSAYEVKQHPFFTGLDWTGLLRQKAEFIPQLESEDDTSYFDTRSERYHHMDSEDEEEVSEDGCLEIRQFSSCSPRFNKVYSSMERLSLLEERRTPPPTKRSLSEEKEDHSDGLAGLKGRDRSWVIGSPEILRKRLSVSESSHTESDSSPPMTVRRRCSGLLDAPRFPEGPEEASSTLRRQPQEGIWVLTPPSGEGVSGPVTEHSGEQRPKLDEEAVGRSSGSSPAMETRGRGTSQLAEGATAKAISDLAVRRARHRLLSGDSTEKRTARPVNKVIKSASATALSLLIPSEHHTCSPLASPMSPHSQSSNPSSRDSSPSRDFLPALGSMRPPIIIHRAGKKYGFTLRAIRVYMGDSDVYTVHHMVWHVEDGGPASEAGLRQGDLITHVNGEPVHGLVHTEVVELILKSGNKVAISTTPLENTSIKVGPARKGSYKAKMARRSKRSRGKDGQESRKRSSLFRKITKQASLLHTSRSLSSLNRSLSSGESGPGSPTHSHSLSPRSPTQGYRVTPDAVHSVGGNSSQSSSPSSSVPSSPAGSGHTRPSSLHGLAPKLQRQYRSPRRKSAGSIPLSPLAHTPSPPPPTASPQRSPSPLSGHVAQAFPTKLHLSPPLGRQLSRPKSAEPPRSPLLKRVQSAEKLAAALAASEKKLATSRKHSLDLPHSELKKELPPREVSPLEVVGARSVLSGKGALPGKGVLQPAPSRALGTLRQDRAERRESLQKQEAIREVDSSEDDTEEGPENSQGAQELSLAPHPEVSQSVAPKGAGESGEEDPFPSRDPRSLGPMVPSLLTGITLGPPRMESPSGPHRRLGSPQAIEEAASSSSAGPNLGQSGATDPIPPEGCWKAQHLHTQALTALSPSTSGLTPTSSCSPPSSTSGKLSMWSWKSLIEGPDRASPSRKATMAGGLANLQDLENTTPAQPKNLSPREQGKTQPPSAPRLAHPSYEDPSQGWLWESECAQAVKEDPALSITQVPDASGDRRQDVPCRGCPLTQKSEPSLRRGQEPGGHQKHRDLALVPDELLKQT
Chain of UniProt Q8N5G2 (Q8N5G2 whole entry, looked up): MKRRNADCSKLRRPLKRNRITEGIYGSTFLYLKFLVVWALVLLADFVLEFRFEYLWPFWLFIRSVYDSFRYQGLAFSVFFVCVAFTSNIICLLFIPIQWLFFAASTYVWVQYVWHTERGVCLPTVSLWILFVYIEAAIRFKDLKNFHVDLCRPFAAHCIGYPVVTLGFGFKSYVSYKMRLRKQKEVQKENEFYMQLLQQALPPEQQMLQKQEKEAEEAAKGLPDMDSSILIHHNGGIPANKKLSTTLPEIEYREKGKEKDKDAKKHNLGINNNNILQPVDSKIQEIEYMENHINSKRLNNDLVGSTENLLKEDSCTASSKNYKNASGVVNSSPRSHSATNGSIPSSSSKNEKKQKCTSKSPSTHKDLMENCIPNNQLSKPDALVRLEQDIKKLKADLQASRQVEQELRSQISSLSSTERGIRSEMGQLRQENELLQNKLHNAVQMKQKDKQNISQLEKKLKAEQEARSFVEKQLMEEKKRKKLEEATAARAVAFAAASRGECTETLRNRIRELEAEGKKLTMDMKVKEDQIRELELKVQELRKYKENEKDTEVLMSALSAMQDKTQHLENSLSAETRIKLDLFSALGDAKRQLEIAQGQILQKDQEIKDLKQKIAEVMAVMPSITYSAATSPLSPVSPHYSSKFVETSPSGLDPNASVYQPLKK

| Target | log2 fold change (alvocidib) | log2 fold change (Tubastatin A) | log2 fold change [1] | log2 fold change (defactinib) | log2 fold change [2] | log2 fold change (encorafenib) | log2 fold change [3] | log2 fold change [4] | log2 fold change (lapatinib) | log2 fold change (pictilisib) | log2 fold change [5] | log2 fold change (duvelisib) | log2 fold change (gandotinib) | log2 fold change (tozasertib) | log2 fold change (doramapimod) | log2 fold change (bafetinib) | log2 fold change [6] | log2 fold change (alisertib) | log2 fold change (gefitinib) | log2 fold change (crizotinib) |
| --- | --- | --- | --- | --- | --- | --- | --- | --- | --- | --- | --- | --- | --- | --- | --- | --- | --- | --- | --- | --- |
| MAP4K2 (UniProt Q12851) | 0.111 | -0.189 | -0.02 | 0.086 | 0.055 | -0.183 | -0.234 | 0.219 | -0.164 | 0.126 | 0.145 | 0.077 | 0.273 | 0.054 | 0.035 | -0.126 | -0.015 |  |  |  |
| KIF2C (UniProt Q99661) | 0.011 | -0.18 | -0.006 | 0.018 | 0.002 | 0.004 | 0.096 | 0.001 | 0.002 | -0.003 | 0.004 | 0.011 | -0.051 | -0.008 | 0.022 | 0.004 | -0.002 | -0.006 | -0.014 | -0.007 |
| MACO1 (UniProt Q8N5G2) | -0.003 | -0.003 | -0.012 | 0.01 | 0.119 | -0.101 | -0.016 | -0.005 | 0.016 | 0.041 | -0.019 | 0.015 | -0.008 | 0.138 | -0.035 | -0.001 | -0.001 | -0.024 | 0.04 | 0.003 |
| MAST2 (UniProt Q6P0Q8) | -0.096 | -0.06 | 0.219 | -0.009 | -0.009 | 0.114 | 0.078 | -0.002 | 0.012 | 0.161 | -0.171 | -0.065 | -0.07 | 0.148 | -0.034 | -0.289 | -0.092 |  |  | -0.004 |
| MED12 isoform 2 (UniProt Q93074) | -0.022 | -0.161 | -0.02 | 0.029 | -0.041 | 0.028 | 0.06 | -0.011 | 0.009 | 0.017 | 0.002 | 0 | -0.072 | -0.033 | 0.011 | -0.012 | -0.011 | 0.016 | 0.027 | -0.017 |
| METTL7A (UniProt Q9H8H3) | -0.079 | 0.014 | 0.003 | 0.011 | 0.041 | -0.041 | 0.151 | -0.01 | 0.023 | 0.019 | -0.019 | 0.021 | 0.226 | -0.081 | 0.071 | 0.048 | 0.019 | -0.036 | -0.046 | 0.177 |
| MAPK14 isoform 2 (UniProt Q16539) | 0.154 | -0.121 | 0.299 | 0.01 | -0.041 | 0.454 | 0.257 | -0.004 | -0.008 | -0.054 | 0.222 | -0.026 | -0.086 | 0.001 |  | 0.765 | -0.122 | -0.065 | 0.144 | -0.028 |
| MPP5 (UniProt Q8N3R9) | 0.066 | -0.08 | -0.051 | 0.034 | 0.045 | 0.073 | 0.114 |  |  | -0.091 | -0.003 | -0.017 | 0.01 | -0.033 | 0.115 | -0.043 | 0.099 | -0.217 | -0.139 | -0.028 |
| LUC7L (UniProt Q9NQ29) | -0.259 (active) | 0.015 | -0.117 | -0.075 | 0.002 | 0.065 | -0.039 | 0.01 | -0.022 | -0.009 | -0.097 | 0.006 | -0.32 (active) | 0.012 | -0.028 | -0.022 | 0.023 | 0.033 | 0.037 | 0.097 |
| MDM1 (UniProt Q8TC05) | -0.527 | 0.007 | -0.071 | -0.126 | -0.328 | 0 | -0.12 | -0.031 | -0.004 |  | -1.42 (active) | 0.05 | 0.336 | 0.083 |  |  | 0.554 (active) | 0.018 | 0.14 |  |
| MRPL27 (UniProt Q9P0M9) | 0.082 | -0.017 | 0.016 |  | -0.028 | -0.047 | 0.008 | 0 | 0.02 | 0.017 | 0.658 (active) | 0.02 | -0.249 | 0.029 | 0.011 | 0.012 | -0.076 | -0.019 | 0.022 | -0.046 |
| MBTPS1 (UniProt Q14703) | 0.096 | -0.058 | 0.013 | -0.002 | 0.029 | 0.048 | -0.036 |  |  | 0.012 | 0.114 | -0.006 | -0.164 | -0.009 | 0.01 | -0.001 | -0.15 |  |  | -0.008 |
| MOCS3 (UniProt O95396) | -0.213 | -0.082 | 0.111 | -0.161 | -0.008 | 0.056 | -0.094 |  |  | 0.004 | -0.176 | 0.009 | 0.227 | 0.027 | 0.072 | -0.054 | 0.348 | 0.031 | -0.231 | -0.127 |
| MAP4 (UniProt E7EVA0) | -0.074 | 0.1 | 0 | 0.01 | 0.037 | -0.04 | -0.117 | 0.054 | 0.002 | -0.054 | -0.096 | 0.012 | 0.007 | 0.055 | 0.017 | -0.055 | 0.008 | -0.028 | 0.098 | -0.163 |
| LIG3 (UniProt P49916) | -0.017 | -0.142 | 0.007 | 0.006 | -0.002 | 0.023 | 0.121 | -0.008 | -0.007 | 0.006 | -0.008 | 0.01 | -0.05 | -0.004 | 0.016 | -0.046 | 0.016 | -0.009 | -0.015 | -0.044 |
| MAPK1 (UniProt P28482) | 0.051 | 0.061 | 0.242 (active) | 0.091 | -0.007 | -0.062 | 0.031 | 0.043 | -0.018 | 0.005 | -0.004 | 0.004 | 0.036 | -0.01 | -0.013 | 0.004 | -0.061 | -0.038 | 0.014 | 0.065 |
